Data: PubChem BioAssay
Unmarked numbers belong to inactive results. Active and inactive are the calls of the source. Rule as the data show it, unless noted: active = inhibition above about 44%; inactive = the rest.

Columns and labels:
[1] = StAR promoter reporter inhibitors, counter-screen for LRH-1 inverse agonist project, cell-based, luminescence, high throughput (AID 651611; in the data active = inhibition above about 28%); settings: StAR promoter luciferase reporter counterscreen, at 3.6 µM, stronger effect = higher value
[2] = target: Nuclear receptor subfamily 5 group A member 2 (Homo sapiens) (UniProt O00482); test: LRH-1 (NR5A2) inverse agonists, retest, confirmation, cell-based, luminescence (AID 651613; in the data active = inhibition above about 42%;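 also: HEK293T cells co-transfected with LRH-1 and StAR promoter luciferase reporter; 0% = vehicle wells and 100% = parental cells lacking receptor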); settings: cell-based LRH-1 luciferase reporter, inverse agonism; at 3.6 µM; stronger effect = higher value
Chain of Nuclear receptor subfamily 5 group A member 2 (Homo sapiens) (O00482 whole entry, looked up): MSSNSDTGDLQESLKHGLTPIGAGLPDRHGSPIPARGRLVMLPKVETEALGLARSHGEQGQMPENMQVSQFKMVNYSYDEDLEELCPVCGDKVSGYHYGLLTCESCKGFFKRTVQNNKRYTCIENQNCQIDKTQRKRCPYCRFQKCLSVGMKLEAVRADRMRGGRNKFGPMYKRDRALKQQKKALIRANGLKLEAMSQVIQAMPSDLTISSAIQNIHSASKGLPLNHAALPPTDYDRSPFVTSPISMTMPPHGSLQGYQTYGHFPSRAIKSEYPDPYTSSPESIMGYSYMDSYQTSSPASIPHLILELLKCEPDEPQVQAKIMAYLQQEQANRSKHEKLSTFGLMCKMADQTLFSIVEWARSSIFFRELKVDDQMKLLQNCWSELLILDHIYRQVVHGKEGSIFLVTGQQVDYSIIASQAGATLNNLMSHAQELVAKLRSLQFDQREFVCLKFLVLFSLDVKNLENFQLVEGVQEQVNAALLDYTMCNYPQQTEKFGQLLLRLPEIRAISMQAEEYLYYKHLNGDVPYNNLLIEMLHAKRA

[3] = target: Steroidogenic factor 1 (Homo sapiens) (UniProt Q13285); test: SF1 (NR5A1) inverse agonists, counter-screen for LRH-1 inverse agonist project, cell-based, luminescence, high throughput (AID 651614); settings: cell-based SF1 luciferase reporter, at 3.6 µM, stronger effect = higher value;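 also: cells cotransfected with StAR promoter reporter and SF1 expression vector; 0% = vehicle on cells with receptor and 100% = vehicle on cells lacking receptor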
Chain of Steroidogenic factor 1 (Homo sapiens) (Q13285 whole entry, looked up, the tested form may be a part): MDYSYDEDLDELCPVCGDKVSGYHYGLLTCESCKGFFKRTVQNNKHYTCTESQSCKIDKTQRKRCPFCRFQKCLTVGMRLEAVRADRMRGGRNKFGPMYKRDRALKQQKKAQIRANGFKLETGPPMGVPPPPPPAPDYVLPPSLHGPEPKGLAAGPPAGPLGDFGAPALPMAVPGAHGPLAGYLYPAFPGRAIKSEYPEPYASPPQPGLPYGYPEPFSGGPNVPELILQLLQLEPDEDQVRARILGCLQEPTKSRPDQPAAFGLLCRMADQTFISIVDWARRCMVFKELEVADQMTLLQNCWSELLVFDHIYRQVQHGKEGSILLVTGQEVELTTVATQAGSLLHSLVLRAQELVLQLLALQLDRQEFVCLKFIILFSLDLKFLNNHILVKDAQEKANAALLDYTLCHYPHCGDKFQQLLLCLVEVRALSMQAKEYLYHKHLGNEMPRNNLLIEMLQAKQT

[4] = VP16 transactivation reporter inhibitors, counter-screen for LRH-1 inverse agonist project, cell-based, luminescence, high throughput (AID 651615; in the data active = inhibition above about 33%); settings: Gal4-VP16 luciferase reporter cells, at 3.6 µM, stronger effect = higher value

CS(=O)(=O)N1CCN(c2ccccc2NC(=O)c2cc3ccccc3o2)CC1
inhibition [1]: 26.4% | inhibition [2]: 47.5% (active) | inhibition [3]: 33.7% | inhibition [4]: -6.66%

O=C(CSC1=NCCS1)N1CCN(c2ccc(Cl)cc2)CC1
inhibition [1]: 8.14% | inhibition [2]: 56.3% (active) | inhibition [3]: 53.3% (active) | inhibition [4]: 18.2%

CCc1nc(SCC(=O)c2ccccc2)c2ccccc2n1
inhibition [1]: 7.58% | inhibition [2]: 45.8% (active) | inhibition [3]: 55.3% (active) | inhibition [4]: -18.1%

COC(=O)c1cc2c(-c3ccccc3)cc3ccccn3c-2c1C(=O)OC
inhibition [1]: 11.5% | inhibition [2]: 62.3% (active) | inhibition [3]: 54.5% (active) | inhibition [4]: 0.7%

Cc1cc(=O)oc2cc(O)cc(OCc3ccccc3)c12
inhibition [1]: 26% | inhibition [2]: 51.7% (active) | inhibition [3]: 45.2% (active) | inhibition [4]: -8.41%

O=C(COC(=O)Cc1ccccc1[N+](=O)[O-])NCc1ccc(Cl)cc1
inhibition [1]: 11.3% | inhibition [2]: 37.2% | inhibition [3]: 34.4% | inhibition [4]: -5.74%

N#CC1=C(N2CCOCC2)/C(=C\c2ccccc2)CC1
inhibition [1]: 14.8% | inhibition [2]: 51.9% (active) | inhibition [3]: 46.6% (active) | inhibition [4]: 8.41%

COc1ccc(CC(NC(C)=O)C(=O)NC2CCN(c3nnnn3-c3ccccc3)CC2)cc1 (stereo not drawn)
inhibition [1]: 10.5% | inhibition [2]: 45.1% (active) | inhibition [3]: 43.8% (active) | inhibition [4]: 2.12%

Cc1cccc(-c2cc(NCCc3cccnc3)n3nccc3n2)c1
inhibition [1]: 14.2% | inhibition [2]: 51.1% (active) | inhibition [3]: 41.3% | inhibition [4]: -2.05%

COc1ccc(OC)c(-n2c(-c3ccc(S(C)(=O)=O)cc3)cc(C=O)c2C)c1
inhibition [1]: 25% | inhibition [2]: 48.2% (active) | inhibition [3]: 55.3% (active) | inhibition [4]: -41.9%

N#Cc1c(N)c(C#N)c(-c2ccc(O)cc2)c2c1CCCC2
inhibition [1]: 6.6% | inhibition [2]: 57.8% (active) | inhibition [3]: 53.8% (active) | inhibition [4]: 9.21%

c1ccc(-n2nnnc2-c2cccc3ccccc23)cc1
inhibition [1]: 42% (active) | inhibition [2]: 52.5% (active) | inhibition [3]: 62.6% (active) | inhibition [4]: 23%

CCCc1cc(=O)oc2cc(OCC(=O)N3CCN(C(=O)C4COc5ccccc5O4)CC3)ccc12 (stereo not drawn)
inhibition [1]: 8.6% | inhibition [2]: 63.4% (active) | inhibition [3]: 55.5% (active) | inhibition [4]: 3.04%

CC1(C)CC(=O)C=C(c2ccc3c(c2)OCO3)C1
inhibition [1]: -7.31% | inhibition [2]: 40.6% | inhibition [3]: 42.1% | inhibition [4]: 2.47%

COc1cccc(C(C)(O)c2nc(-c3ccoc3)cs2)c1 (stereo not drawn)
inhibition [1]: -0.36% | inhibition [2]: 30.2% | inhibition [3]: 21.5% | inhibition [4]: -0.14%

S=C(NCc1ccc(Cl)cc1)Nc1ccncc1
inhibition [1]: 24.2% | inhibition [2]: 80.9% (active) | inhibition [3]: 72.8% (active) | inhibition [4]: 35.1% (active)

O=C(CCl)Nc1ccc(S(=O)(=O)NC2=NCCCCC2)cc1
inhibition [1]: 41.5% (active) | inhibition [2]: 62% (active) | inhibition [3]: 61% (active) | inhibition [4]: 17.7%

O=[N+]([O-])c1cnccc1Nc1ccc(Cl)cc1
inhibition [1]: 15.6% | inhibition [2]: 64.1% (active) | inhibition [3]: 60.5% (active) | inhibition [4]: 18.9%

O=C(COc1ccc(F)c(Cl)c1)Nc1ccc(N2CCOCC2)cc1
inhibition [1]: 3.59% | inhibition [2]: 36% | inhibition [3]: 39% | inhibition [4]: 3.92%

CC(=O)Nc1ccc(NC(=O)COC(=O)c2ccc([N+](=O)[O-])o2)cc1
inhibition [1]: 12.7% | inhibition [2]: 60.1% (active) | inhibition [3]: 51.9% (active) | inhibition [4]: -5.51%

O=C(CN1C(=O)NC2(CCCCC2)C1=O)NCCc1c[nH]c2ccccc12
inhibition [1]: 10.1% | inhibition [2]: 47.8% (active) | inhibition [3]: 56.5% (active) | inhibition [4]: 3.42%

CC(=O)Nc1ccc(NC(=O)CSc2ccc(-c3ccco3)nn2)cc1
inhibition [1]: 16.1% | inhibition [2]: 49.4% (active) | inhibition [3]: 44.7% (active) | inhibition [4]: -18.3%

CC[n+]1ccc(/C=C/c2ccc(N(C)C)cc2)c2ccccc21
inhibition [1]: 77.7% (active) | inhibition [2]: 110% (active) | inhibition [3]: 94.1% (active) | inhibition [4]: 91.1% (active)

CCOC(=O)c1cccc(C2=CC(=O)CC(C)(C)C2)c1
inhibition [1]: 1.21% | inhibition [2]: 46.3% (active) | inhibition [3]: 48.8% (active) | inhibition [4]: -12%

CC(C)NC(=O)N1Cc2cc(C(=O)NC3CCCC3)nc(-c3cccc(-c4cccnc4)c3)c2[C@@H]1CCO
inhibition [1]: 24.3% | inhibition [2]: 45.1% (active) | inhibition [3]: 42.1% | inhibition [4]: 5.54%

CCOc1ccc(CCNC(=O)COC(=O)/C=C/c2ccc(OC(F)F)c(OC)c2)cc1OCC
inhibition [1]: 12.5% | inhibition [2]: 51.5% (active) | inhibition [3]: 47.1% (active) | inhibition [4]: -3.71%

CCOc1ccc(CCNC(=O)COC(=O)c2cc(=O)[nH]c3ccccc23)cc1OCC
inhibition [1]: 8.79% | inhibition [2]: 53.2% (active) | inhibition [3]: 53.2% (active) | inhibition [4]: -8.43%

Cc1cc(OCC(=O)NC2CC2)c2c(C)cc(=O)oc2c1
inhibition [1]: 18.9% | inhibition [2]: 65.5% (active) | inhibition [3]: 58.2% (active) | inhibition [4]: -8.04%

O=C1/C(=C\c2ccc(Cl)c(Cl)c2)CN(C(=O)CCN2CCOCC2)C/C1=C/c1ccc(Cl)c(Cl)c1
inhibition [1]: 67.9% (active) | inhibition [2]: 93.2% (active) | inhibition [3]: 92.9% (active) | inhibition [4]: 79% (active)

CCOC(=O)N1CCN(C(=O)CSc2nc3c([nH]c4ccccc43)c(=O)n2CC)CC1
inhibition [1]: 36.3% (active) | inhibition [2]: 63.7% (active) | inhibition [3]: 55.8% (active) | inhibition [4]: -25.2%

Cn1c(=O)n(C)c2cc(NC(=O)CCl)ccc21
inhibition [1]: 60.5% (active) | inhibition [2]: 73.4% (active) | inhibition [3]: 61.5% (active) | inhibition [4]: -101%

O=C(NC(NNc1ccc([N+](=O)[O-])cc1)(C(F)(F)F)C(F)(F)F)c1ccccc1Cl
inhibition [1]: 7.51% | inhibition [2]: 18.4% | inhibition [3]: 34.1% | inhibition [4]: 5.04%

COCCn1c(SCC(=O)Nc2ccc(NC(C)=O)cc2)nc2ccccc2c1=O
inhibition [1]: 17% | inhibition [2]: 57.9% (active) | inhibition [3]: 52% (active) | inhibition [4]: 2.35%

CC1OC(CC(=O)O)CC2=C1C(=O)c1c(O)cccc1C2=O (stereo not drawn)
inhibition [1]: 95.4% (active) | inhibition [2]: 111% (active) | inhibition [3]: 98.2% (active) | inhibition [4]: 95.8% (active)

COc1ccc(-c2nnc(NC(=O)c3ccc([N+](=O)[O-])o3)o2)c(OC)c1
inhibition [1]: 15.5% | inhibition [2]: 63.4% (active) | inhibition [3]: 57% (active) | inhibition [4]: 10.2%

Cn1cnnc1SCC(=O)Nc1ccc(N2CCOCC2)cc1
inhibition [1]: 7.69% | inhibition [2]: 59.5% (active) | inhibition [3]: 34.5% | inhibition [4]: -9.61%

Cn1c(=O)c2c(nc(CN3CCOCC3)n2CC(=O)c2ccccc2)n(C)c1=O
inhibition [1]: -4.41% | inhibition [2]: -0.49% | inhibition [3]: 1.97% | inhibition [4]: 5.48%
